Measured values: PubChem BioAssay
A number with no mark means an inactive call. How the calls were made is not given here.

target: Pantothenate synthetase (Mycobacterium tuberculosis (strain ATCC 25618 / H37Rv)) (UniProt P9WIL5); assay: Recombinant Mtb pantothenate synthetase (PanC) inhibitors, coupled enzyme, confirmatory (AID 375); settings: coupled enzyme assay; at 10 µM, stronger effect = higher value;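 further: 0% = full reaction with vehicle and 100% = no enzyme background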
Sequence (P9WIL5 whole entry, looked up): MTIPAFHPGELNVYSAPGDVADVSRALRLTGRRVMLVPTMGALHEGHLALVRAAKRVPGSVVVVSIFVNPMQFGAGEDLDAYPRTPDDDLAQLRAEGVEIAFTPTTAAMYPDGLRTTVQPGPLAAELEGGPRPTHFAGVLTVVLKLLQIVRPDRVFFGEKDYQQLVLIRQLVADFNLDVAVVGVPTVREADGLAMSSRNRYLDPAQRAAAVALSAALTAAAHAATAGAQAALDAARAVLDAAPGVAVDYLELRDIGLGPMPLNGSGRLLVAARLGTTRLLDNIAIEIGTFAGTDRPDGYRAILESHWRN

SMILES | inhibition
CC(=O)C1=C(C)Nc2ncnn2C1c1cccc(OCc2ccccc2)c1 (stereo not given) | 0%
COc1ccc(N2C(=O)C(Cl)=C(Nc3c(C)n(C)n(-c4ccccc4)c3=O)C2=O)cc1 | 5%
CCOC(=O)C1CCCN(CCCc2ccccc2)C1 (stereo not given) | 0%
COCc1cc(C)nc(SCC(=O)Nc2cccc(C)c2C)c1C#N | 5%
Cc1nc(-c2cccc(N)c2)cs1 | 0%
COc1ccc(CNc2oc(-c3ccccc3)nc2C#N)cc1 | 5%
O=C(CN1CCN(c2cccc(Cl)c2)CC1)N1CCCC1 | 4%
CCOc1ccc(NC(=O)C2CC(=O)N(C(C)C)C2)cc1 (stereo not given) | 2%
CCNC(=O)C1CC(=O)N(Cc2ccc3c(c2)OCO3)C(=Nc2ccc(OCC)cc2)S1 (stereo not given) | 0%
O=C(Nc1ccccc1)N1CCC(c2ccccc2)C1 (stereo not given) | 6%
CSc1ccccc1NC(=O)c1cnc2n(c1=O)CCS2 | 7%
CC1=C(C(N)=O)C(c2ccccn2)n2nc(SCc3ccccc3)nc2N1 (stereo not given) | 0%
CC1=C(C(=O)N2CCOCC2)C(c2ccsc2)C2=C(CCCC2=O)N1 (stereo not given) | 0%
CC(C)(Oc1ccc(Cl)cc1)C(=O)NCc1ccncc1 | 3%
Cc1cnc(NC(=O)CSc2nc3ccccc3c(=O)[nH]2)s1 | 3%
CC(=O)OCC(=O)[C@@]1(O)CC[C@H]2[C@@H]3CCC4=CC(=O)CC[C@]4(C)[C@H]3C(=O)C[C@@]21C | 0%
O=C1c2ccccc2C(=O)N1CCCn1nnc(-c2ccc(N3CCOCC3)cc2)n1 | 3%
COCCNC(=O)CN1C(=O)CSc2ncccc21 | 0%
CCCCS(=O)(=O)NC1=NCN(CCOC(=O)c2ccccc2)CN1 | 0%
CN(c1ccccc1)S(=O)(=O)c1ccc(C(=O)OCC(=O)NCc2ccco2)cc1 | 5%

SMILES | inhibition
COCCCN(Cc1ccccn1)S(=O)(=O)Cc1ccccc1 | 0%
CCOC(=O)C1=C(C)Nc2nnnn2C1c1ccc(OC)c(Br)c1 (stereo not given) | 1%
CCCc1ccc(C(C)NC(=O)c2cnccn2)cc1 (stereo not given) | 0%
c1ccc(SCc2nc3ccccc3[nH]2)nc1 | 4%
CC1=C(C(=O)OCCOC(C)C)C(c2cc3c(cc2Br)OCO3)C2=C(CCCC2=O)N1 (stereo not given) | 0%
COc1cc(C(O)c2nc3ccccc3n2C)cc(OC)c1OC (stereo not given) | 0%
CC1(C)CC(=O)C2=C(C1)Nc1nc(SCCN3CCOCC3)[nH]c(=O)c1C2c1cccs1 (stereo not given) | 2%
CC1=C(C(=O)OCC(C)C)C(c2cc3c(cc2Br)OCO3)NC(=O)N1C (stereo not given) | 0%
CCN(CC)C(=O)CSC1=C(C#N)C(c2ccco2)C(C(=O)OCCOC)=C(C)N1 (stereo not given) | 0%
Cc1cccc(NC(=O)Cn2c(=O)n(C)c3ccccc32)c1 | 0%
CCCCn1c(CN2CCN(c3cccc(Cl)c3)CC2)nc2c1c(=O)n(C)c(=O)n2C | 6%
CC1(C)NC(=O)N(CCOc2cccc(Cl)c2Cl)C1=O | 0%
COc1cc(C(=O)Nc2cccc(-c3nncn3C)c2)cc(OC)c1OC | 0%
COC(=O)c1c(C#N)c(N)nc2c1CCC2 | 7%
CC(=O)Nc1nc2c(c3c1c(=O)oc1ccccc13)CC(C)CC2 (stereo not given) | 0%
CCOC(=O)c1sc2nc(NC(=O)C(C)(C)C)sc2c1C | 8%
Cc1nc2cc(N3CCCCC3)c(NC(=O)c3cccnc3)cc2c(=O)n1Cc1ccccc1 | 1%
CC(=O)NC(CCS(C)(=O)=O)C(=O)Nc1cccc2ccccc12 (stereo not given) | 0%
CCCN1Cc2cccc(C(=O)NC3CCCC3)c2C1=O | 0%
CCn1c(=O)n(CC(=O)NCc2ccccc2OC)c(=O)c2ccccc21 | 12%
